Source: PubChem BioAssay
aDG glyco act = alpha-DG glycosylation activation; 360,000 compounds, 0.22% hits; AID 624168; activation, % at 10 µM; Pro5-aDG cells, alpha-DG glycosylation AlphaScreen (IIH6); 0% Pro5, 100% B10-LARGE cell signal;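 active = activation of at least 8% versus controls, or a plate z-score of at least 8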;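 also: Pro5 are CHO cells carrying HIG-tagged alpha-DG that lacks glycosylation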
Mot1-301 SUMO = blocks SUMOylation pathway, rescuing yeast Mot1-301 growth; S. cerevisiae Mot1-301 growth rescue, ATP luminescence, 38.5C; percent above DMSO median, 100 means doubled; growth rescue, % at 18.8 µM; 320,000 compounds, 1% hits; AID 2716;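 active = every valid replicate shows activation above 250% relative to neutral control wells; inactive = the rest, any valid replicate at or below 250%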;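 also: OY570 slx delta 5 strain wells were the positive control but not used for scaling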
MPTP inh = inhibitors of mitochondrial permeability transition pore; inhibition, % at 10 µM; isolated mouse mitochondria, Ca2+ swelling absorbance, 30 min; 360,000 compounds, 1.4% hits;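 active = inhibition of 50% or more, scaled per plate between neutral and stimulator controls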;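 also: 0% = DMSO wells given calcium and 100% = 1 mM EGTA wells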
Yeast superoxide = lowers age-related superoxide in aged yeast cells | S. cerevisiae aged cells, superoxide DHE fluorescence; active compounds read low | superoxide response (% of plate mean), % at 10 µM | 330,000 compounds, 0.18% hits;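 active = superoxide response under a set limit, about three screen SD below normal, cut at about 65% in these data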;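 also: yeast aged for seven days with compound at 30 °C before DHE staining; 100% = average MFI of all compound-treated wells on the plate with controls excluded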
FAS TE block = inhibitors of human fatty acid synthase thioesterase domain | 360,000 compounds, 0.67% hits | P49327 | AID 602261 | inhibition, % at 15 µM | recombinant FAS-TE, OMFH fluorogenic substrate, fluorescence endpoint;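 active = compounds whose normalised, plate-corrected inhibition of enzyme fluorescence in the single-dose primary screen is 50% or more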;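 also: 0% = DMSO with enzyme and 100% = substrate without enzyme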
Cardio protect = myocardial damage modulation in H9c2 cells | protection from H2O2 cell death, % at 20 µM | H9c2 cardiomyocytes, H2O2 injury protection, ATPLite, 2 h | AID 588492 | 360,000 compounds, 0.63% hits;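 active = compounds giving at least 50% protection of heart cells from peroxide-induced death in the single-dose screen, raw or plate-pattern-corrected value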;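 also: 0% = DMSO wells with peroxide and 100% = DMSO wells without peroxide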
FAS-TE conf = confirmation of human fatty acid synthase thioesterase inhibitors. shares compounds with FAS TE block. recombinant FAS-TE, OMFH fluorogenic substrate, fluorescence. inhibition, % at 15 µM. 2,300 compounds, 45% hits;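 active = compounds inhibiting the enzyme by at least 50% at 15 µM in any one of the replicates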;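 also: 0% = enzyme with DMSO only and 100% = wells lacking enzyme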
The depositor's hits bear a star; · = not tested or not shown. This is a sample that favours compounds with a hit; in the whole collection about 3.8% have one here.

SMILES | aDG glyco act | Mot1-301 SUMO | MPTP inh | Yeast superoxide | FAS TE block | Cardio protect | FAS-TE conf
CCN1C(=O)[C@H]2[C@@H](c3ccc(-c4ccc(C(C)=O)cc4)c(OC)c3)N[C@@](Cc3ccccc3)(C(=O)OC)[C@H]2C1=O | 1 | 33 | 0 | 97 | 65* | 12 | 37
COc1ccc(CNC(=O)C[C@H]2C[C@H](C(=O)N3CCCCC3)[C@@]3(CCc4ccccc4)c4[nH]c5ccc(Cl)cc5c4CCN3C2=O)cc1OC | 0 | · | -3 | 93 | 69* | -8 | 19
Cc1[nH]n(-c2ccc(Cl)cc2)c(=O)c1C=Nc1ccc(S(=O)(=O)N2CCOCC2)cc1 | 0 | -26 | 2 | 95 | 63* | -8 | 16
COc1cccc(-c2cc(NC=O)c3ncc(-c4ccc(OC)c(OC)c4)n3c2)c1 | 0 | · | 0 | · | 16 | 49 | ·
CCC(=O)OCCNc1cc(Sc2nc3ccccc3[nH]2)c2nonc2c1[N+](=O)[O-] | 0 | 6 | 2 | 96 | 80* | -22 | 83*
O=C1[C@H]2[C@@H](c3ccc(F)cc3)N3C(=O)N(c4cccc(Cl)c4)C(=O)[C@@]3(Cc3ccc(Cl)cc3)[C@H]2C(=O)N1C1CCCCC1 | 1 | -4 | 0 | 96 | 86* | -6 | 19
O=C(NC1CCCCC1)C1CC(=O)N(c2cccc([N+](=O)[O-])c2)C1 (stereo not given) | 0 | -5 | -1 | 108 | 80* | 1 | 84*
Cc1ccc(S(=O)(=O)NCc2ccc(C(=O)NC3CCCCC3)cc2)cc1 | 0 | -1 | 0 | 108 | -1 | 2 | ·
CCCn1nc(C(=O)NNC(=O)CCCOc2ccc(OC)cc2)c2ccccc2c1=O | 0 | -17 | -3 | 101 | 0 | 5 | ·
O=C(Nc1ccc(Cl)cc1)C(Cl)C(=O)c1ccccc1 (stereo not given) | 1 | 78 | 6 | 94 | 77* | 6 | 87*
CC(Cc1ccccc1)NC(=O)c1cc([N+](=O)[O-])ccc1Cl (stereo not given) | 0 | 8 | 3 | 109 | 58* | 8 | 70*
COc1ccc(-c2nn(-c3ccccc3)cc2/C=N/NS(=O)(=O)c2ccccc2)cc1 | 0 | 95 | 2 | 112 | 26 | -10 | ·
O=C1NC(Cc2ccc(O)cc2)c2nc3ccccc3c(=O)n2-c2ccccc21 (stereo not given) | · | 2 | · | 98 | · | · | ·
CCN(CC(=O)NCc1ccc(Cl)cc1)C(=O)/C=C/c1ccc(Cl)c([N+](=O)[O-])c1 | 0 | 204 | -1 | 105 | 65* | -4 | 47
O=C(Nc1nc(-c2ccccc2)c(C(=O)c2ccccc2)s1)c1ccc(S(=O)(=O)N2CCCCC2)cc1 | 0 | -24 | 21 | 100 | 86* | -22 | 9
Cc1cccc(NC(=S)NNC(=S)NCc2ccccc2)c1 | 0 | · | 42 | 109 | -3 | -19 | ·
CCOc1ccc(NC(=O)CSc2nnc(-c3ccco3)n2C)cc1 | 0 | -25 | -3 | 107 | -1 | -8 | ·
CCC(C(=O)OCC(=O)N1C(C)CCCC1C)c1ccccc1 (stereo not given) | 0 | -5 | 0 | 81 | -7 | 10 | ·
COc1ccc(NC(=O)O/N=C/c2c(C)nn(C(C)(C)C)c2C)cc1 | 0 | 15 | 2 | 110 | -2 | -7 | ·
COc1ccc(CNC(=O)CC2C[C@H](C(=O)N3CCOCC3)[C@@]3(CCC4CCCC4)c4[nH]c5ccccc5c4CCN3C2=O)cc1OC (stereo not given in full) | 0 | 4 | 0 | 103 | 77* | -2 | 88*
CC(C)CNC(=O)C1C(=O)Nc2ccccc2C(=O)N1C(C)(C)C (stereo not given) | 0 | · | 1 | · | · | · | ·
O=[N+]([O-])c1c(Nc2cccc(O)c2)cc(Cl)c2nonc12 | 0 | 130 | -1 | 120 | 78* | -20 | 50*
Cc1ccc(CC(=O)Nc2ccc(F)c([N+](=O)[O-])c2)cc1 | 0 | -6 | -1 | 115 | -11 | 1 | ·
COc1cccc(NC(=O)Nc2ccccc2Br)c1 | 1 | 18 | 29 | 91 | 5 | -7 | ·
CCOC1=C2[C@@H](CN(S(=O)(=O)c3ccc(C)cc3)[C@H]2c2cccc3ccccc23)[C@H]2C(=O)N(C3CCCCC3)C(=O)[C@H]2C1 | 0 | · | 3 | · | 67* | 5 | 13
SMILES | aDG glyco act | Mot1-301 SUMO | MPTP inh | Yeast superoxide | FAS TE block | Cardio protect | FAS-TE conf
Cc1ccc(OCCOC(=O)c2cccc(S(=O)(=O)N3CC(C)OC(C)C3)c2)cc1 (stereo not given) | 0 | 77 | 0 | 102 | 16 | -7 | ·
CC(=NNC1=NCCN1)c1cnn(C2=NCCN2)c1C | 0 | · | 0 | · | -4 | 6 | ·
COC(=O)N1C(=O)[C@](Cc2ccccc2)(c2ccccc2)N1C(=O)OC | 0 | 33 | 1 | 102 | 63* | 0 | 75*
O=C(NC(=S)NC12CC3CC(CC(C3)C1)C2)c1ccc(F)cc1 | 0 | 35 | 0 | 96 | 16 | -12 | ·
COc1ccc(C(=O)OCC(=O)NCc2ccc3c(c2)OCO3)cc1[N+](=O)[O-] | 0 | 20 | 1 | 107 | 50* | 11 | 1
Cc1cc(Br)ccc1NC(=O)CN(C)C(=O)c1cc([N+](=O)[O-])ccc1N1CCOCC1 | 0 | -7 | 0 | 111 | 64* | 0 | 77*
COc1ccc2c(c1)OC[C@H]1[C@H]2N2C(=O)CNC(=O)[C@@]2(C)[C@H]1c1ccccc1 | · | -3 | · | 87 | · | · | ·
COC(=O)CSc1ncnc2c1cnn2Cc1ccccc1 | 0 | 144 | -2 | 94 | -31 | 30 | ·
Cc1ccc(C(=O)NCCSC(C)(C)C)cc1[N+](=O)[O-] | 0 | · | 1 | 89 | 56* | -9 | 56*
CC(=O)c1ccc(NC(=O)C(C)Sc2nnc(-c3ccncc3)n2C2CC2)cc1 (stereo not given) | 0 | -3 | -1 | 84 | -2 | 1 | ·
CCN(CC)CCN(C(=O)c1ccc(S(=O)(=O)N2CCCCC2)cc1)c1nc2cc3c(cc2s1)OCO3 | 0 | -19 | -2 | 104 | 53* | 4 | 9
O=C(C(=O)N1CCN(c2ccccc2)CC1)c1ccccc1 | 0 | · | 3 | · | · | · | ·
O=C(NCc1ccccc1F)c1ccc2c(c1)OCO2 | 0 | -3 | -3 | 101 | -3 | -4 | ·
C=CCN1c2ccccc2[C@]23C[C@@H](C(=O)OC)N(C(=O)NC4CCCC4)C2=NC(C(=O)OC)=C(C(=O)OC)[C@H]13 | 1 | -1 | -2 | 96 | 75* | -5 | 0
CCN(C(=O)COC(=O)c1cc([N+](=O)[O-])ccc1N1CCOCC1)c1ccccc1 | -1 | -9 | -2 | 93 | 78* | -2 | 71*
